The text below walks through data of PubChem BioAssay (Tox21).

Assay [1] is described as follows: A CellTox Green Cytotoxicity Assay to monitor cytotoxicity in HEK293 cells - 40 hour (AID 1224871). Note: nearly all actives have a fitted effect of over 45% in size. Put shortly: (§1)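 Cells (HEK293, 600/well) and dye reagent are dispensed together. After 5 h at 37 C, 23 nL compound is pinned in. Plates stay at 37 C for 40 h with fluorescence read at 0h, 8h, 16h, 24h, 32h and 40h.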
Assay [2] is described as follows: qHTS RealTime-Glo MT Cell Viability Assay in HEK293 cells - 16 hour (AID 1224872). Note: nearly all actives have a fitted effect of over 50% in size. Note: potency is the fitted concentration of half-maximal effect. Put shortly:
(§2)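 Nonlytic real-time viability readout: viable cells convert prosubstrate to NanoLuc substrate, giving luminescence proportional to live cell number. HEK293, 600 cells/well, compound added after 5 h, continuous culture at 37 C.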

A short description of assay [3]: qHTS RealTime-Glo MT Cell Viability Assay in HepG2 cells - 8 hour (AID 1224873). Note: nearly all actives have a fitted effect of over 55% in size. Put shortly: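 Real-time viability: cells seeded at 600 per well together with NanoLuc and cell-permeant prosubstrate, compounds added after 5 h incubation. Luminescence tracked at 0, 8, 16, 24, 32 and 40 h of exposure.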
On the technique in general: In qHTS, concentration-response curves come from the screen itself.

Assay [4] in a line: qHTS RealTime-Glo MT Cell Viability Assay in HEK293 cells - 40 hour (AID 1224874). Note: nearly all actives have a fitted effect of over 50% in size. Note: potency is the fitted concentration of half-maximal effect. The note with it: RealTime-Glo luminescence; max response: stronger effect = lower value. Put shortly:
(§3)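 Real-time viability in HEK293: signal arises when living cells convert a prosubstrate for NanoLuc in the medium, so luminescence tracks viable cell number. Compound (23 nL, DMSO) added 5 h post-seeding; kinetic reads at 0–40 h, 37 C.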

Assay [5] in a line: A CellTox Green Cytotoxicity Assay to monitor cytotoxicity in HEK293 cells - 24 hour (AID 1224875). Note: series mostly up to about 77 µM; nearly all actives have a fitted effect of over 45% in size. Put shortly:
as §1

The nature of assay [6]: A CellTox Green Cytotoxicity Assay to monitor cytotoxicity in HepG2 cells - 16 hour (AID 1224876). Note: nearly all actives have a fitted effect of over 45% in size. Put shortly: (§4)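 Cells and non-lytic dye reagent are dispensed together (600 HepG2 cells/well) and incubated 5 h before DMSO compound transfer. Kinetic fluorescence is then recorded in the same wells during 40 h at 37 C.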
Assay [7] in a line: qHTS RealTime-Glo MT Cell Viability Assay in HepG2 cells - 32 hour (AID 1224877). Note: nearly all actives have a fitted effect of over 55% in size. Put shortly:
(§5)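 Luminescence read-out: viable HepG2 cells reduce a prosubstrate to a NanoLuc substrate, giving a signal proportional to live cell number. Reads taken at 0, 8, 16, 24, 32 and 40 h of compound exposure at 37 C.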

The nature of assay [8]: A CellTox Green Cytotoxicity Assay to monitor cytotoxicity in HepG2 cells - 24 hour (AID 1224878). Note: nearly all actives have a fitted effect of over 45% in size. Put shortly: as §4
Assay [9] is described as follows: A CellTox Green Cytotoxicity Assay to monitor cytotoxicity in HepG2 cells - 40 hour (AID 1224879). Note: nearly all actives have a fitted effect of over 40% in size. Put shortly:
as §4

Assay [10] in a line: qHTS RealTime-Glo MT Cell Viability Assay in HEK293 cells - 0 hour (AID 1224880). Put shortly: as §3
Assay [11] can be described thus: A CellTox Green Cytotoxicity Assay to monitor cytotoxicity in HEK293 cells - 32 hour (AID 1224881). Note: nearly all actives have a fitted effect of over 40% in size. Put shortly:
as §1

A short description of assay [12]: A CellTox Green Cytotoxicity Assay to monitor cytotoxicity in HepG2 cells - 0 hour (AID 1224882). Note: nearly all actives have a fitted effect of over 35% in size. Put shortly: as §4
Assay [13] can be described thus: A CellTox Green Cytotoxicity Assay to monitor cytotoxicity in HepG2 cells - 32 hour (AID 1224883). Note: nearly all actives have a fitted effect of over 50% in size. Put shortly:
as §4

Assay [14] can be described thus: A CellTox Green Cytotoxicity Assay to monitor cytotoxicity in HEK293 cells - 8 hour (AID 1224884). Note: nearly all actives have a fitted effect of over 35% in size. Put shortly: as §1
Assay [15] in a line: qHTS RealTime-Glo MT Cell Viability Assay in HepG2 cells - 16 hour (AID 1224885). Note: nearly all actives have a fitted effect of over 50% in size. Put shortly: as §5
Assay [16] can be described thus: qHTS RealTime-Glo MT Cell Viability Assay in HEK293 cells - 24 hour (AID 1224886). Note: nearly all actives have a fitted effect of over 50% in size. Note: potency is the fitted concentration of half-maximal effect. Put shortly: as §2
Assay [17] is described as follows: qHTS RealTime-Glo MT Cell Viability Assay in HEK293 cells - 8 hour (AID 1224887). Note: nearly all actives have a fitted effect of over 50% in size. Note: potency is the fitted concentration of half-maximal effect. Put shortly: as §3
Assay [18] is described as follows: qHTS RealTime-Glo MT Cell Viability Assay in HepG2 cells - 0 hour (AID 1224889). Note: nearly all actives have a fitted effect of over 50% in size. Note: potency is the fitted concentration of half-maximal effect. Put shortly: as §5
Assay [19] is described as follows: A CellTox Green Cytotoxicity Assay to monitor cytotoxicity in HepG2 cells - 8 hour (AID 1224890). Note: nearly all actives have a fitted effect of over 45% in size. Put shortly: as §4

Values joined by “and” are separate entries in the source; they are usually repeats but may differ in a detail not shown here. Identical values can stand only once. Results filed as inconclusive are left out. Some compounds were tested as several samples or in several runs, with calls that do not always agree. Active and inactive are the calls of the source. Calls come from the whole dose curve; as a rule, active = well fitted curve in the direction sought with a large enough effect in the repeat runs; inconclusive = weak or mixed curves; inactive = no such curve, though single readings can be large; an effect the other way counts as inactive or inconclusive.
% is set by controls: 0 for no effect and ±100 for the full control effect.

Consider `COc1c(Cl)ccc(Cl)c1C(=O)O`, for which the Potency entry in [1], in assay [2], in assay [3], in assay [5], in [6] and in assay [7] was “inactive” each time. Also, the Potency result in [8], in [9], in assay [10], in [11], in [12] and in assay [13] was “inactive” throughout. Further, the Potency entry in assay [14], in assay [15], in [16], in assay [17], in assay [18] and in assay [19] was “inactive” in each case. In addition, the max response in assay [4] is 2.72% (inactive) and -3.19% (inactive).

Turning to `O=c1c(O)c(-c2ccc(O)c(O)c2)oc2cc(O)cc(O)c12`, the Potency entry in assay [1], in assay [2], in assay [3], in [5], in [6] and in assay [7] was “inactive” each time. In addition, the Potency entry in [8], in assay [9], in assay [11], in assay [12], in assay [13] and in [14] was “inactive” throughout. The Potency result in assay [15], in [16], in [17] and in assay [19] was “inactive” in each case. Besides, in assay [4], the max response is -22.5% (inactive).

On to `CCOC(=O)CC(=O)OCC`, for which the Potency entry in [1], in [2], in assay [3], in assay [5], in [6] and in assay [7] was “inactive” throughout. The Potency result in assay [8], in [9], in [10], in [11], in assay [12] and in assay [13] was “inactive” throughout. Further, the Potency entry in [14], in [15], in [16], in assay [17], in assay [18] and in assay [19] was “inactive” in each case. The max response in assay [4] was 5.3% (inactive) and 0.825% (inactive).

Consider `O=[N+]([O-])c1cc(C(F)(F)F)ccc1Cl`, for which the Potency entry in [1], in assay [2], in [3], in assay [5], in assay [6] and in assay [7] was “inactive” throughout. The Potency result in [8], in assay [9], in [10], in assay [11], in assay [12] and in [13] was “inactive” in each case. Also, the Potency result in assay [14], in assay [15], in assay [16], in assay [17], in assay [18] and in assay [19] was “inactive” in each case. In addition, the max response in [4] is -1.22% (inactive) and -0.472% (inactive).

On to `CN1Cc2c(N)cccc2C(c2ccccc2)C1` (centres undefined), for which the Potency entry in assay [1], in assay [2], in assay [3], in assay [5], in [6] and in assay [7] was “inactive” each time. Further, the Potency result in assay [8], in assay [9], in [10], in assay [11], in assay [12] and in assay [13] was “inactive” each time. The Potency result in assay [14], in assay [15], in assay [16], in assay [17], in assay [18] and in assay [19] was “inactive” throughout. The max response in assay [4] is -23.8% (inactive) and -3.82% (inactive).

Take `O=c1n(CCCN2CCN(c3cccc(Cl)c3)CC2)nc2ccccn12`: the Potency result in [1], in assay [3], in assay [5], in [6], in [7] and in [8] was “inactive” throughout. Further, the Potency entry in [9], in [10], in [11], in assay [12], in assay [13] and in assay [14] was “inactive” each time. Moreover, the Potency entry in [15] and in assay [19] was “inactive” in each case. The Potency in [2] is 12.3 µM (active) and 9.52 µM (active); in assay [4] it was 13.8 µM (active) and 9.52 µM (active); in [16], 13.8 µM (active) and 16.9 µM (active); in assay [17], 11 µM (active) and 10.7 µM (active); in [18] it was 49 µM (active) and inactive.

Consider `C=CC(=O)NCOCCCC`, for which the Potency result in assay [1], in assay [2], in assay [3], in assay [5], in assay [6] and in assay [7] was “inactive” each time. The Potency result in assay [8], in [9], in assay [10], in assay [11], in assay [12] and in assay [13] was “inactive” throughout. Besides, the Potency result in assay [14], in [15], in assay [16], in assay [17], in assay [18] and in assay [19] was “inactive” each time. Further, the max response in [4] is 1.11% (inactive) and 4.5% (inactive).

Consider `CCc1cccc(O)c1`, for which the Potency entry in assay [1], in assay [2], in assay [3], in assay [5], in assay [6] and in assay [7] was “inactive” each time. For the same compound, the Potency entry in assay [8], in [9], in assay [10], in assay [11], in [12] and in [13] was “inactive” each time. The Potency entry in [14], in assay [15], in [16], in [17], in assay [18] and in assay [19] was “inactive” in each case. Further, the max response in [4] was -1.01% (inactive) and 0% (inactive).

Take `C[n+]1ccn(CCO)c1`: the Potency result in assay [1], in assay [2], in assay [3], in [5], in assay [6] and in assay [7] was “inactive” in each case. The Potency result in assay [8], in assay [9], in assay [10], in [11], in assay [12] and in assay [13] was “inactive” each time. The Potency entry in [14], in assay [15], in assay [16], in [17], in assay [18] and in [19] was “inactive” in each case. In addition, the max response in [4] was 6.1% (inactive) and 16.8% (inactive).

In the case of `Oc1ccc(Cc2ccccc2O)cc1`, the Potency entry in assay [1], in assay [3], in assay [5], in assay [6], in [7] and in assay [8] was “inactive” in each case. The Potency entry in assay [9], in assay [10], in [11], in assay [12], in assay [13] and in assay [14] was “inactive” in each case. Moreover, the Potency result in assay [15], in assay [18] and in assay [19] was “inactive” each time. The Potency in [2] is 15.5 µM (active); in assay [4], 14 µM (active) and 17.4 µM (active); in [16], 12.3 µM (active).

As to `CC1(C)[C@@H](O[C@H]2O[C@H](C(=O)O)[C@@H](O)[C@H](O)[C@H]2O[C@@H]2O[C@H](C(=O)O)[C@@H](O)[C@H](O)[C@H]2O)CC[C@]2(C)[C@H]3C(=O)C=C4[C@@H]5C[C@@](C)(C(=O)O)CC[C@]5(C)CC[C@@]4(C)[C@]3(C)CC[C@@H]12`, the Potency result in [1], in [2], in [3], in assay [5], in [6] and in [7] was “inactive” in each case. The Potency result in [8], in assay [9], in [11], in [12], in assay [13] and in assay [14] was “inactive” in each case. The Potency result in assay [15], in assay [16], in assay [17] and in [19] was “inactive” throughout. For the same compound, the max response in assay [4] is -4.4% (inactive) and 0.425% (inactive).
